# Laboratory results from ChEMBL document CHEMBL4513216, “Probing the Open Global Health Chemical Diversity Library for Multistage-Active Starting Points for Next-Generation Antimalarials” (ACS Infect Dis, 2020).
# The whole screen tested about 69,000 compounds, of which about 8,600 (12%) showed an effect of 50% or more. This excerpt belongs to a sample that is enriched for strong results.
# Tested on: Plasmodium berghei
# Test: Screen against P. berghei liver stage (PbLuc), transformed with Luciferase, at 10uM
# Type: functional, HepG2
# Settings: tested at 10 uM
row,Structure (SMILES),INHIBITION [%]
1,NC(=O)C1CCN(C(=O)NCCOc2ccc3c(c2)CCC3)CC1,5.45
2,Cc1nc2cc(CNC(=O)C3CC(=O)N(CCN(C)C)C3)ccc2n1C (configuration not stated),-4.35
3,Cc1cc(-c2cnc(NC3CCCC3)nc2-c2ccc(C)o2)on1,11.1
4,O=C(c1cccs1)N1CCCC2(COCCN(c3cccnc3)C2)C1 (configuration not stated),67.2
5,O=S(=O)(NCC(O)c1ccc2c(c1)CCO2)c1ccccc1F (configuration not stated),50.5
6,Cc1nnc2n1CCN(Cc1csc(COc3ccccc3)n1)C2,-0.113
7,CC(C)(C)c1nc(CN2CCC(c3ccnn3CCO)CC2)no1,-17
8,O=C(c1cccnc1)N1C[C@@H](c2ccccc2)[C@@]2(CCNC2=O)C1,-0.554
9,CN(CCCc1ccccc1)C(=O)c1cn2c(n1)CNCC2,61.9
10,COCC(=O)N1C[C@@H](c2cccc(OC)c2)[C@@]2(CCCCC(=O)N2)C1,-4.87
11,CO[C@@H]1CC[C@H]2[C@H]1OCCN2CC1CC1,23.6
12,CCO[C@H]1C[C@@H](O)C12CCN(C(=O)CCN1CCCC1=O)CC2,14.5
13,O=C(NCCO)C1(Cc2ccccc2-c2cccnc2)CCOCC1,-43
14,Cc1nn(CC(=O)n2cccn2)c(C)c1I,8.53
15,COC1(CNC(=O)c2cccc(C#N)c2)CCSC1 (configuration not stated),8.7
16,CC(=O)Nc1nccn1Cc1ccccc1Cl,50.5
17,CN(C)c1cc(C(=O)N2CCCN(Cc3nccn3C)CC2)ccn1,29.2
18,Oc1ccccc1CN1CCC(n2cc(-c3ccc(F)cc3)nn2)CC1,55
19,Cn1cncc1-c1nnc([C@H]2CCN(CC3CCCCC3)C2)o1,-17.1
20,CCN(CC)C(=O)c1nc2c(s1)CCN(C(=O)Nc1ccccc1)CC2,58.3
21,COc1cccc(CNC(=O)c2ccccc2-n2cc(CN)cn2)c1,5.11
22,NC(=O)C1CCN(C(=O)c2cccc(OCc3cscn3)c2)CC1,17.8
23,Cc1cnc(CC2COCCN(Cc3nccn3C)C2)cn1 (configuration not stated),44.1
24,O=C(NCc1cncc2c1CCN(CC1CCOC1)C2)c1ccno1 (configuration not stated),-0.813
25,O=C(NCc1ccccc1Cn1cncn1)N1CCCC1,-33.3
26,Cn1cc(-c2cnc(N3CCOCC3)nc2)cc1C(=O)NCCC#N,47.4
27,O=C(Cc1cccnc1)N1CCC2(CC1)CCN(C1CCOCC1)CC2,8.44
